Sfp PPTase inh – qHTS Assay for Inhibitors of Bacillus subtilis Sfp phosphopantetheinyl transferase (PPTase); 4'-phosphopantetheinyl transferase ffp (Bacillus subtilis), Q9F4F7; Potency, µM, without a hit: largest response in the series, negative = inhibition, actives largely listed as inhibitors; Biochemical Sfp PPTase activity, qHTS; actives 3.5% (n = 310,000); AID 1490, 2009;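 further: the enzyme is Sfp with the accession as filed and its product quenches rhodamine fluorescence; 0% = enzyme reaction without inhibitor and -100% = no enzyme wells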
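Sfp 15 nM + cpd, 15 min RT; start w/ rhodamine-CoA 5 uM, BHQ-2-YbbR 12.5 uM (final); 50 mM Hepes pH 7.6, 10 mM MgCl2, 0.01% NP-40, 0.01% BSA; read 525/598 nm at 0 and 30 min.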
HP1b chromo inh – HTS for Inhibitors of HP1-beta Chromodomain Interactions with Methylated Histone Tails | AlphaScreen HP1-beta / biotin-H3K9me3 peptide binding | AID 540317, 2011 | actives 0.56% (n = 390,000) | Potency, µM (series often up to 114 µM), for the others: at the highest dose activity change, negative = inhibition, most hits filed as inhibitors; further: nearly all actives have a fitted effect of over 70% in size
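AlphaScreen: HP1-beta (50 nM) preformed 30 min with biotin-H3(1-18)K9me3 peptide (50 nM) in PBS pH 7.4, 0.01% Tween-20. Compound added for 30 min at RT, then streptavidin donor/nickel chelate acceptor beads (10 ug/mL) for 30 min.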
L3MBTL1 block – qHTS Assay for the Inhibitors of L3MBTL1; AlphaScreen L3MBTL1–H3K9me1 peptide binding; actives 0.66% (n = 230,000); Potency, µM (doses to about 57.1 µM), inactives show top-dose activity, negative = inhibition, most hits filed as inhibitors; further: on the % scale 0 is the no-effect control and ±100 the full control effect; nearly all actives have a fitted effect of over 60% in size
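First, the protein-peptide complex forms for 30 min at room temperature (L3MBTL1 50 nM, biotinylated H3K9me1 peptide 75 nM). Next, compounds are pin-transferred and incubated 30 min. Finally, AlphaScreen beads are added and read after 30 min.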
JMJD2A Tudor – qHTS Assay for Inhibitors of JMJD2A-Tudor Domain. AID 504339, 2011. AlphaScreen JMJD2A-Tudor / H3K4me3 peptide binding. Potency, µM (doses to about 114 µM), for the others: at the top dose activity change, negative = inhibition, most hits filed as inhibitors. actives 4.4% (n = 390,000); further: on the % scale 0 is the no-effect control and ±100 the full control effect; nearly all actives have a fitted effect of over 50% in size
Target sequence (O75164 whole entry, looked up, the tested form may be a part): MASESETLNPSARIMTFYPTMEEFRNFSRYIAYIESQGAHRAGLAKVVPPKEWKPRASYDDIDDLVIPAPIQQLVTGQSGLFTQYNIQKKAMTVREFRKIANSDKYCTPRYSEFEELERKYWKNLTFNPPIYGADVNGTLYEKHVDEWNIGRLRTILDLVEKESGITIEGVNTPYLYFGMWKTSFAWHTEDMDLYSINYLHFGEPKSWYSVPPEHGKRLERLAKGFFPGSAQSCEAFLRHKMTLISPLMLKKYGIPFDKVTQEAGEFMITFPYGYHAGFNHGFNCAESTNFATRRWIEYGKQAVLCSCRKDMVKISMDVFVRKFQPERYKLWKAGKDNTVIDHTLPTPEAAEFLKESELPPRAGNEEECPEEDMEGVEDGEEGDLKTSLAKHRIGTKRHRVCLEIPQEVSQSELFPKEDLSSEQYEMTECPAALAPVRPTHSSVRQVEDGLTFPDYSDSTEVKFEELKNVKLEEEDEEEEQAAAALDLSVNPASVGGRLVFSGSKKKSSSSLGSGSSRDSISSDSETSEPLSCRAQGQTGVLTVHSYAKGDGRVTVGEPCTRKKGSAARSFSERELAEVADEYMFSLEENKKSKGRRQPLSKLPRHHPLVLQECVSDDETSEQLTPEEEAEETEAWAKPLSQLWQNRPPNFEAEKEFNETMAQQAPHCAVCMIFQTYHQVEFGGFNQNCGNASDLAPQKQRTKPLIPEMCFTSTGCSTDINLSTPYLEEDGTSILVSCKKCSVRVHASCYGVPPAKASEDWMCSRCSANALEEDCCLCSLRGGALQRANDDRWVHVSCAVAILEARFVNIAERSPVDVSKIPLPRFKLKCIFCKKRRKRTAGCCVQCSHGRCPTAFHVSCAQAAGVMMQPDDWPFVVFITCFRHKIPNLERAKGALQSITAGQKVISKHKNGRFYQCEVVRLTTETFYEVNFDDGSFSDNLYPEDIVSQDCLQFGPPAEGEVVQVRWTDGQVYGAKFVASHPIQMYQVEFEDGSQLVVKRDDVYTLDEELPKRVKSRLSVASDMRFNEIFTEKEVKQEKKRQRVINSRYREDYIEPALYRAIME
G9a inh – qHTS Assay for Inhibitors of Histone Lysine Methyltransferase G9a | actives 8.8% (n = 350,000) | G9a H3K9 monomethylation, AlphaScreen, 2 h | Histone-lysine N-methyltransferase EHMT2 (Homo sapiens), Q96KQ7 | Potency, µM (top dose mostly 102 µM), inactives show at the top dose activity, negative = inhibition, usual class: inhibitors; further: on the % scale 0 is the no-effect control and ±100 the full control effect; nearly all actives have a fitted effect of over 75% in size
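Signal arises when biotinylated H3K9 peptide, once monomethylated, bridges streptavidin donor and antibody-captured acceptor beads. Enzyme at 20 nM was preincubated 15 min with test compounds; peptide 500 nM and SAM 20 uM then reacted for 2 h.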
BAZ2B inh – qHTS Assay for Inhibitors of BAZ2B | Bromodomain adjacent to zinc finger domain protein 2B (Homo sapiens), Q9UIF8 | AlphaScreen BAZ2B-H3K14Ac peptide displacement | Potency, µM (top dose mostly 114 µM), for the others: top-dose activity change, negative = inhibition, usual class: inhibitors | actives 4.4% (n = 360,000) | AID 504333, 2011; further: on the % scale 0 is the no-effect control and ±100 the full control effect; nearly all actives have a fitted effect of over 60% in size
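AlphaScreen displacement of biotin-H3(5-23)K14Ac peptide (50 nM final) from BAZ2B (50 nM final) in PBS pH 7.4, 0.01% Tween-20; complex preformed 30 min RT, then compounds (top 110 uM) 30 min RT, beads 20 min dark.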
An asterisk follows results filed as active; u = inconclusive; x = no result given; ! = repeats disagree; [ ] = another dose, or the depositor's remark. Hits are enriched below; roughly 12% of the tested compounds scored in any of these assays. The call rests on the fitted dose curve; in most records, active means well fitted curve in the direction sought with a large enough effect; inconclusive means small, poorly fitted or top-dose-only effect, or another doubt; inactive means no such curve, though single readings can be large; an effect the other way counts as inactive or inconclusive. Potency means the concentration at half of the fitted maximal effect.

SMILES | Sfp PPTase inh | HP1b chromo inh | L3MBTL1 block | JMJD2A Tudor | G9a inh | BAZ2B inh
Clc1ccc(-c2nc3n(n2)Cc2ccccc2-3)cc1 | 1% | 120% | -8% | u | u | 5%
O=c1[nH]c(-c2ccccc2)c(-c2ccccc2)nc1[N+](=O)[O-] | -21% | 3% | x | -14% | 50µM* | 0%
COc1cc(/C=N/Nc2nc3ccccc3[nH]2)cc(OC)c1O | 14µM* | u | -6% | -27% | 28µM* | u
Cc1cccc(-n2c(-c3ccco3)n[nH]c2=S)c1 | -15% | -35% | 1% | 5.6µM* | 2µM* | -5%
CCc1cc2ccc(OC)cc2nc1SCC(=O)NNC(=O)c1ccco1 | -5% | 31% | -7% | -15% | 50µM* | -21%
CCOCc1nnc(NC(=O)c2c(OC)cccc2OC)s1 | -9% | 27% | x | -25% | u | -26%
COc1ccc(NC(=O)C2CCN(C(=O)NC3CCCCC3)CC2)c(OC)c1 | 17% | -21% | 2% | 79µM* | -7%[59 µM] | x
O=C(O)COc1ccc(-c2nc(-c3ccccc3)c(-c3ccccc3)[nH]2)cc1 | 18% | -15% | x | -31% | u | -36%
CN(C)c1ccc(S(=O)(=O)NCC(=O)OCC(=O)Nc2cc(Cl)cc(Cl)c2)cc1[N+](=O)[O-] | 26% | -19% | -11% | u | -17%[59 µM] | u
Cc1cccc(N2CCN(C(=O)Cn3sc4nc(C)cc(C)c4c3=O)CC2C)c1 (stereo not given) | 3.5µM* | 8.9µM* | x | 3.2µM* | 1.3µM* | u
c1ccc(-c2nn[nH]n2)cc1 | 19% | 14% | 6% | -25% | u | -19%
O=C1c2oc3ccc(Cl)cc3c(=O)c2C(c2cccnc2)N1Cc1ccco1 (stereo not given) | -24% | x | 5% | x | u | -5%
S=P(N1CC1)(N1CC1)N1CC1 | 14% | u | 3% | -17% | 7.9µM*! | 23%
Cc1ccc(-c2cc(C(=O)Nc3cccnc3)c3ccccc3n2)o1 | u | u | -13% | 22µM* | 8.9µM* | -33%
COCCn1c(=O)[nH]c2cc(C(=O)NCCN3CCN(c4ccc(OC)cc4)CC3)ccc2c1=O | -12% | 22% | -3% | 18%[57.1 µM] | 10µM* | -6%
O=C(CN(CCc1ccccc1)Cc1ccccc1)Oc1ccccc1P(=O)(O)O | 20% | 65% | x | -20% | 13% | 2%
COC(=O)c1cc2c(-c3ccccc3)cc3ccccn3c-2c1C(=O)OC | -11% | u | x | 45µM* | 13µM* | 13µM*
O=C1CN(CC(=O)NC2CCCc3ccccc32)CCN1 (stereo not given) | 19% | 23% | x | -20% | -11%[2.33 µM] | -1%
N#Cc1cccc(NC(=O)Nc2cccs2)c1 | u | -13% | -1% | -32% | 79µM* | -7%
Cc1cccc(N2CCN(S(=O)(=O)c3c(C)[nH]c(=O)[nH]c3=O)CC2)c1C | -12% | 10% | x | -14% | 40µM*! | -2%
O=C(CCc1ccccc1)N1CCc2c([nH]c3ccccc23)C1c1ccc(F)cc1 (stereo not given) | x | 3%[57 µM] | x | u | -41%[59 µM] | u
CCC(C)NC(=O)CSc1nc2ccc(N3CCOCC3)cc2c(=O)n1CCc1ccccc1 (stereo not given) | -15% | x | -27%[11.4 µM] | x | -51%[59 µM] | 2%
O=C(Nc1ccccc1F)c1cc(-c2ccco2)nc2ccccc12 | x | -13% | x | u | x | x
O=c1c2c3c(sc2n(CCN2CCCC2)c(=O)n1Cc1ccco1)CCCCC3 | 12% | u | -5% | 79µM* | 3% | -35%
Cc1cccc(-c2noc(-c3cc(C(C)C)[nH]n3)n2)c1 | x | 25% | x | -6% | -16%[59 µM] | 14%
SMILES | Sfp PPTase inh | HP1b chromo inh | L3MBTL1 block | JMJD2A Tudor | G9a inh | BAZ2B inh
COc1ccccc1NS(=O)(=O)c1cccc(NC(=O)c2ccc3ccccc3n2)c1 | 9% | 34% | 0% | -7% | u | 9%
CC(C)n1c2ccccc2c2cc([N+](=O)[O-])ccc21 | -5% | 20% | -1% | -10% | 0%[59 µM] | 2%
Cc1ccc(-n2c(=O)cc(N3CC(C)OC(C)C3)[nH]c2=O)cc1 (stereo not given) | u | 15% | x | -11% | u | x
O=C(O)CCn1c2c(c3ccccc31)CCCC2 | 8% | 14% | x | -31% | 15%[12.7 µM] | -10%
COc1ccc(CNC(=O)CN(C(=O)CCC(=O)Nc2ccccn2)c2cccc(C)c2)cc1 | -9% | 14% | 25% | -16% | x | 5%
O=C(O)c1ccccc1-c1ccccc1C(=O)NCc1cccc(C(F)(F)F)c1 | 8% | 21% | 0% | -34% | x | -12%
Oc1ccc(N2CCN(C(=S)NCCc3ccccc3)CC2)cc1 | 11µM* | u | -13% | u | 7.1µM* | u
NC(=O)CSc1ncc2c(n1)-c1ccccc1N(Cc1ccc(F)cc1)S2(=O)=O | x | 22% | x | 8% | 1%[59 µM] | -19%
CC1=C/C(=N\OS(=O)(=O)c2ccccc2)C(C(C)C)=CC1=O | -28% | u | -10% | u | 8.9µM* | 35µM*
O=C(Oc1c(Cl)cc(Cl)c2cccnc12)c1ccco1 | 1% | 23% | x | 89µM* | u | u
COc1ccc(CC(=O)NNC(=O)c2cccs2)cc1 | -6% | 21% | -3% | -19% | 12%[59 µM] | 13%

Screens: PubChem, National Center for Advancing Translational Sciences (NCATS)
